Screening data (PubChem)
A selection: hits, their analogues and other compounds. The true share with any hit is near 2.3%.
ADAM10 inh = inhibits human ADAM10 | inhibition, % at 7 µM | O14672 | actives 0.62% (n = 370,000) | AID 720582 | recombinant ADAM10, EDANS/DABCYL FRET peptide cleavage, 3 h;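 active = inhibition above a per-campaign cutoff equal to the mean of compounds falling between control-based bounds plus 3 SD, cut at about 20% in these data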;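 also: 0% = DMSO wells while the 100% control is not disclosed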
Target sequence (O14672 214-748 limits assumed): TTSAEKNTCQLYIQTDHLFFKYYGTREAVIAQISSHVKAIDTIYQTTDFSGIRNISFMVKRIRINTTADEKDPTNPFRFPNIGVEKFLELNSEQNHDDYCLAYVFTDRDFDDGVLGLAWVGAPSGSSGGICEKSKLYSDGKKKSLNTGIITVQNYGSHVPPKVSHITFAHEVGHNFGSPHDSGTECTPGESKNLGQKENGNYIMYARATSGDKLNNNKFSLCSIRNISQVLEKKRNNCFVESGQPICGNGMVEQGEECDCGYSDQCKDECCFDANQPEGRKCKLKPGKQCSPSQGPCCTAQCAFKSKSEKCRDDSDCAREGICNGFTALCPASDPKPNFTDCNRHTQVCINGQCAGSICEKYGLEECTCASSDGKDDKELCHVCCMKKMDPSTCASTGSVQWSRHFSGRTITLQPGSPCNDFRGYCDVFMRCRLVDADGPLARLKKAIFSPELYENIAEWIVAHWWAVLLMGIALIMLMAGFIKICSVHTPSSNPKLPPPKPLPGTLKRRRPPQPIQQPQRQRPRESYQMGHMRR
V-ATPase pHluor = yeast V-ATPase proton transport regulation by pHLuorin | S. cerevisiae, pHLuorin cytosolic pH fluorescence | response, % at 10 µM | actives 0.37% (n = 350,000) | AID 504577; in the data active = response mostly above about 7.3%, no sharp cut-off; inactive = mostly below about 5.4%; also: actives read high
ADAM17 inh = inhibitors of human ADAM17; P78536; recombinant ADAM17, EDANS/DABCYL FRET peptide cleavage; inhibition, % at 6.95 µM; actives 0.83% (n = 370,000);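 active = inhibition above the mean of compounds lying between control limits plus 3 SD, set per campaign, cut at about 8.5% in these data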;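 also: 0% = DMSO-only wells as the low control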
proKLK7 act = proKLK7 (human) activation, primary screen. P49862. purified proKLK7, EDANS-DABCYL substrate fluorescence; 100% is mature enzyme control, 0% vehicle. activation, % at 7 µM. actives 0.9% (n = 370,000). AID 652039;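 active = activation above the mean of all tested compounds plus 3 SD, computed per campaign excluding outliers beyond control limits, cut at about 13% in these data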
KLK7 act conf = proKLK7 activation, confirmation; shares compounds with proKLK7 act; purified proKLK7, EDANS-DABCYL substrate fluorescence; scaled: vehicle 0, mature enzyme 100; activation, % at 7 µM; actives 68% (n = 3,200);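 active = activation, as change over the incubation, above the mean of all tested compounds plus 3 SD, cut at about 13% in these data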
EDANS interfere = optically interferes with EDANS-DABCYL signal, flagging KLK7 hits | shares compounds with proKLK7 act | EDANS-DABCYL substrate fluorescence interference, no enzyme, 4 h; solvent 0%, active enzyme control 100% | activation, % at 7 µM | actives 80% (n = 3,200);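 active = activation above the all-compound mean plus 3 SD, ignoring values outside control-based bounds, cut at about 4.8% in these data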;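 also: value is the 4 h activation minus the activation read at time zero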
The depositor's hits bear a star; i = inactive; x = no result given.

SMILES | ADAM10 inh | V-ATPase pHluor | ADAM17 inh | proKLK7 act | KLK7 act conf | EDANS interfere
CCOc1cc2c(C#N)c(N(CC)CC)nc(N)c2c(N)n1 | -47 | -1 | -6 | -1 | x | x
O=C(C1CC1)N1CCN(c2ccc([N+](=O)[O-])cc2)CC1 | 0 | 2 | -5 | 0 | x | x
Cc1cc(NC(=O)COC(=O)c2cccc(S(=O)(=O)N3CCOCC3)c2)no1 | 2 | 0 | -1 | 0 | x | x
CCOC(=O)N1CCN(C(=O)C[C@H]2C[C@@]3(C(=O)OC)C(=C[C@H](COCc4ccccc4)O[C@@H]3C)N(CCC3=CCCCC3)C2=O)CC1 | 2 | x | 4 | 0 | x | x
COc1ccccc1OCC(=O)Nc1oc(-c2ccccc2)c(-c2ccccc2)c1C#N | 4 | 0 | 3 | -1 | x | x
COc1cc(NC(=O)c2cccs2)c(OC)cc1NC(=O)Nc1ccc(F)cc1 | 12 | 0 | -6 | 99* | 71* | 117*
CC(C)CN1C(=O)[C@]2(CC(=O)N(C)C2c2ccccc2)c2cc(-n3cc(CO)nn3)ccc21 (stereo partly specified) | 2 | x | 4 | -1 | x | x
Cc1cc(=O)oc2c(C)c(OC(=O)c3ccco3)ccc12 | -109 | -1 | -31 | 85* | 601* | 620*
Cc1c(C)c2c(OCC(=O)NCC(=O)NCC(=O)O)cc3c(c2oc1=O)CCC(C)(C)O3 | i | 0 | i | 57* | 79* | 79*
CCOC(=O)c1cnn(-c2sc(C(=O)OCC)c(C)c2C(=O)OCC)c1N | -31 | x | -9 | 18* | 1 | 1
CC12CCC(=O)N1c1c(sc3nc(N4CCOCC4)c4c(c13)CCCC4)C(=O)N2 (stereo unspecified) | i | 2 | -176 | 20* | 69* | 68*
N#Cc1c(N)n(CCOC(=O)c2cccc([N+](=O)[O-])c2)c2nc3ccccc3nc12 | -181 | 5 | -51 | 83* | 91* | 88*
CC(=O)Nc1c2c3c(cccc3n(C)c1=O)C(=O)c1ccccc1-2 | -63 | 1 | -21 | 23* | 23* | 21*
CCOC(=O)[C@@]12CCCC3=C1N(CCC3)C(=O)[C@H]2CC(=O)NCC12CC3CC(CC(C3)C1)C2 | -3 | x | -4 | 0 | x | x
COC(=O)C1=C(C)N(C)C(=NCc2ccc3c(c2)OCO3)NC1c1cccc(C(F)(F)F)c1 (stereo unspecified) | 1 | x | -3 | 1 | x | x
O=C(NCCCN1CCOCC1)c1cc2c(=O)[nH]c3ccccc3c2s1 | i | 0 | -456 | 14* | 11 | 12*
Cc1ccc(S(=O)(=O)NCCC(=O)Oc2ccc3ccc(=O)oc3c2)cc1 | i | -2 | i | 49* | 613* | 626*
COc1ccc2oc(-c3ccccc3)cc(=O)c2c1 | i | x | -324 | 14* | -34 | -29
CC(=O)Nc1nc2n(n1)C(c1ccc(F)cc1)C=C(c1ccccc1)N2 (stereo unspecified) | -250 | 0 | -86 | 22* | -23 | 0
COc1cccc(C2CC=C(C(=O)O)CN2S(=O)(=O)c2ccc(C)cc2)c1 (stereo unspecified) | -4 | x | -3 | 0 | x | x
Nc1ccc(-c2nnc(-c3ccc(N)cc3)o2)cc1 | i | 0 | -343 | 18* | 36* | 44*
O=C(c1ccc2c(c1)OCCO2)N1CCN(c2ccc(C(F)(F)F)cn2)CC1 | -11 | x | -5 | 0 | x | x
Cc1c(O)c(CN2CCCC2)cc2c3c(c(=O)oc12)CCC3 | i | -1 | i | 70* | 67* | 65*
Cc1ccc(-c2cnc3cccnn23)cc1F | i | x | -276 | 23* | 5 | 7.6*
COC(=O)[C@]12C[C@H](CC(=O)NCC3CCCCC3)C(=O)N(Cc3ccc(Cl)cc3Cl)C1=C[C@H](COCc1ccccc1)O[C@@H]2C | -9 | x | -6 | 0 | x | x
SMILES | ADAM10 inh | V-ATPase pHluor | ADAM17 inh | proKLK7 act | KLK7 act conf | EDANS interfere
COc1cc(C(=O)Nc2ccc(Cl)c(C(F)(F)F)c2)cc(OC)c1OC | 18 | 4 | 7 | 0 | x | x
Cc1cccc(C2Nc3ccccc3C(=O)N2c2ccc(F)cc2)n1 (stereo unspecified) | i | 1 | -277 | 28* | 23* | 21*
Cc1nc2ccc(-c3nc4ccc(N)cc4[nH]3)cc2[nH]1 | i | 3 | i | 37* | 69* | 66*
Cc1ccc(S(=O)(=O)NC(C(=O)Oc2ccc3c(C)c(Cl)c(=O)oc3c2)c2ccccc2)cc1 (stereo unspecified) | i | -1 | i | 55* | 69* | 78*
Cc1ccc2cc(S(=O)(=O)NCCC(=O)O)ccc2c1 | 2 | 2 | -3 | 0 | x | x
S=c1[nH]nc(C2CCCCC2)n1/N=C/C(Cl)=C\c1ccccc1 | 9 | -2 | 3 | -1 | x | x
CCOc1c2ccc(C(=O)NCCc3ccc(C)cc3)cc2nn1CC | i | -2 | -223 | -8 | x | x
COC(=O)[C@]12C[C@H](CC(=O)NCCC(C)C)C(=O)N(CCC3=CCCCC3)C1=C[C@H](C1CCCC1)O[C@@H]2C | 6 | x | 1 | 1 | x | x
CN(Cc1ccccc1)C(=O)c1cccc(NC(=O)Cc2cccc(NC(=O)C3CCN(C(=O)CCc4ccccc4)CC3)c2)c1 | 5 | x | 2 | 1 | x | x
Cc1cc(=O)oc2c3c(cc(OCC(=O)NC(Cc4ccc(Cl)cc4)C(=O)O)c12)OC(C)(C)CC3 (stereo unspecified) | i | -1 | i | 13* | 8 | 3
N=c1c(C(=O)NC2CCCC2)cc2c(=O)n3ccccc3nc2n1CCN1CCOCC1 | i | 5 | -264 | 3 | x | x
COc1ccccc1C(=O)N1CCN(C(=O)[C@@H](Cc2ccccc2)NC(=O)[C@H]2O[C@@H](n3ccc(=O)[nH]c3=O)[C@H](O)[C@@H]2O)CC1 | 1 | x | 4 | 0 | x | x
COc1ccc(C2C3=C(CC(C)(C)CC3=O)N(C)C3=C2C(=O)CC(C)(C)C3)cc1OC | -2 | 6 | -2 | 1 | x | x
O=C(NCCN1CCOCC1)c1cc2c(=O)n3ccccc3nc2n1Cc1ccccc1 | i | 0 | i | 41* | 81* | 73*
CCCCCN1CCCCC(NC(=O)c2ccccc2OC)C1=O (stereo unspecified) | 2 | x | -2 | 0 | x | x
COCCN(CCOC)C(=O)c1cc2c(=O)n3ccccc3nc2s1 | i | 3 | -232 | 9 | x | x
C[C@H]1COc2cc(N3CCOCC3)ccc2S(=O)(=O)N1 | -14 | x | -8 | 0 | x | x
COc1ccc(O)c(C(=O)CC(=O)c2cccnc2)c1 | i | 3 | -336 | 55* | 229* | 235*
Cc1ccc2cc3cc(C(=O)NCCN4CCOCC4)oc3nc2c1 | i | 1 | -318 | 13* | 14* | 13*
CN1C(=O)c2cccc3c(S(=O)(=O)NCCc4ccccc4)ccc1c23 | -434 | 1 | -161 | -2 | x | x
Nc1nccnc1C(=O)OCC(=O)Nc1ccc2[nH]c(=O)[nH]c2c1 | -92 | 1 | -22 | 27* | 53* | 48*
O=C1CC(N(O)c2ccccc2)C(=O)N1c1cc(Cl)cc(Cl)c1 (stereo unspecified) | -9 | -1 | 0 | 48* | 645* | 617*
C=CCN1CC(COCc2ccccc2)OCCS1(=O)=O (stereo unspecified) | -3 | x | -2 | 0 | x | x
COC(=O)c1nc2n(n1)C(c1cccc(Cl)c1)C1=C(CCCC1=O)N2 (stereo unspecified) | -18 | 8 | -1 | 20* | 14* | 19*
